From article PMC7819943, “Rice protein-binding microarrays: a tool to detect cis-acting elements near promoter regions in rice”
In all, about 39,000 sequences were measured (“fluorescence intensity (a.u.)”: median about 4,300, highest 2% from about 39,000 on). The entries come from a sample that favours the highest values as a whole.

These sequences were tested against T1, OsSMF1 (Oryza sativa, UniProt Q6ZLB0 1-436) (assay: protein-binding microarray (RPBM); PBS, 2% BSA, 51.3 ng/ul salmon testes DNA, 50 uM zinc acetate, 200 nM TF, 25 C, 1 h; high values mean tight binding). Conditions: protein: recombinant; tags: N-terminal polyhistidine and DsRed monomer fusion (pET32a); chain copies: 2; label: CyDye5-dUTP incorporated in the synthesized complementary strand; 3' TTTTT single-stranded linker to array surface; dsDNA, one strand shown.
T1 sequence: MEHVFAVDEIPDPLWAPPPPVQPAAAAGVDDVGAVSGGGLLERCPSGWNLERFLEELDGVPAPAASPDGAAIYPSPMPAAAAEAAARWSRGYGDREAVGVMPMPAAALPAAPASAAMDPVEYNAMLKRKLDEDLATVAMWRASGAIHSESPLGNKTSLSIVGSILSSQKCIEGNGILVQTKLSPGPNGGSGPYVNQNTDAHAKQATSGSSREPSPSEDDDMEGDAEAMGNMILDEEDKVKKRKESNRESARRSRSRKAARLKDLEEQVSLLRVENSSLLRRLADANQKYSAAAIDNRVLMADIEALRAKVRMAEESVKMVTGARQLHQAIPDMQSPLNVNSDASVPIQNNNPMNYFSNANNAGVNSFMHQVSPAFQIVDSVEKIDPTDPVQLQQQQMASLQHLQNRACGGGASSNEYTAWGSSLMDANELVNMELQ
How it was run: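 The binding signal is fluorescence intensity per feature, in arbitrary units, read on an Axon 4000B scanner. Polyhistidine- and DsRed-tagged transcription factors (N-terminal fusions) from E. coli BL21-CodonPlus were purified on Ni–NTA and applied at 200 nM for 1 h at 25 °C to a double-stranded, BSA-blocked custom Agilent array in buffer with 50 µM zinc acetate.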

Row | Sequence | binding signal
1 | AGTAGTATTGGCTTGGGGTGTTGCCACGTCATCACCTGGTCGGAGTCACCTAGTGCAG | 55000 fluorescence intensity (a.u.)
2 | GAGGAGTGGGAGGAAAATGAGTGGTGGGGAAAGGATAGGGCGGAGTCACCTAGTGCAG | 4150 fluorescence intensity (a.u.)
3 | CCCACCATTGCCGCCGTGTCCGGCAACCTAACGAACCTCGCGGAGTCACCTAGTGCAG | 4100 fluorescence intensity (a.u.)
4 | CTCGATCACACACGGTGTCACAGTCACAGGTGCATTGACGCGGAGTCACCTAGTGCAG | 7140 fluorescence intensity (a.u.)
5 | AAGCTAGTCACACATCACCATCACACACACCAAGCCACACCGGAGTCACCTAGTGCAG | 4460 fluorescence intensity (a.u.)
6 | ACGTCTCCTCCTCCTCCACGTCAAACCACAATCCAACCAACGGAGTCACCTAGTGCAG | 5400 fluorescence intensity (a.u.)
7 | TCCCGCTCACCACCACGCCACGTCACCGATCCGCGCAACCCGGAGTCACCTAGTGCAG | 22400 fluorescence intensity (a.u.)
8 | CTACTAATAAGGCGTGTTATTATTGGTCATCAATGGCGTCCGGAGTCACCTAGTGCAG | 3300 fluorescence intensity (a.u.)
9 | ATGAACTAAACGCACCCTTGTAAGTCTGACACACTGTGGACGGAGTCACCTAGTGCAG | 3720 fluorescence intensity (a.u.)
10 | CTGTTTCAGCACCACTGAGTTCGCAGCAAATGACACAAGGCGGAGTCACCTAGTGCAG | 3340 fluorescence intensity (a.u.)
11 | TTCTCTCCGTCTTCCTCCAGCACTGAATTTGTCGCTGGCGCGGAGTCACCTAGTGCAG | 64900 fluorescence intensity (a.u.)
12 | GAATCTAGTAGCTTGCATCCTTTACATCTTCTCATCCTGTCGGAGTCACCTAGTGCAG | 32700 fluorescence intensity (a.u.)
13 | GAGCAGGAGGAGCTGAGCGACTCCGAGTCGGGCGCCGAGTCGGAGTCACCTAGTGCAG | 40100 fluorescence intensity (a.u.)
14 | TCCTTCTATATGTTTGCACTTACGTGGGCCGTATTTATGCCGGAGTCACCTAGTGCAG | 9040 fluorescence intensity (a.u.)
15 | TCCACCTGGGTTCAAATCCTAGATTTGACACGGGTGCTCGCGGAGTCACCTAGTGCAG | 4830 fluorescence intensity (a.u.)
16 | CGGTCGGTCCATCGCCCTCCGTCCCCATCCCCACCGTCACCGGAGTCACCTAGTGCAG | 41900 fluorescence intensity (a.u.)
17 | CACTCTTTATTTTATTATGACTTGATTCGTCATCAAATGTCGGAGTCACCTAGTGCAG | 3870 fluorescence intensity (a.u.)
18 | ATGTGATGCATGATGATTAGATATGCTTGCATGTTAATTTCGGAGTCACCTAGTGCAG | 3160 fluorescence intensity (a.u.)
19 | AGCTAGTACCTCACATGCATTCATCTTGCTTGCAATCCGTCGGAGTCACCTAGTGCAG | 45100 fluorescence intensity (a.u.)
20 | ATTCGTCTGAAAATTGTGTTTCACATGCGTCATTTCTCTACGGAGTCACCTAGTGCAG | 5080 fluorescence intensity (a.u.)
21 | TGCTTCGCCAGTGAATCGCGTGGATATAAATGGGCCTCTCCGGAGTCACCTAGTGCAG | 3440 fluorescence intensity (a.u.)
22 | TACTTCTACCTACCTTACCAAGTCCTGACAGTTACAACGTCGGAGTCACCTAGTGCAG | 55400 fluorescence intensity (a.u.)
23 | CACACGCCAACCCGGCCCCACACGTCAGCCACTCCCACTGCGGAGTCACCTAGTGCAG | 7300 fluorescence intensity (a.u.)
24 | ACCAACAAGGTCGTCGCCGACGACGCCGACGCCGACGCCGCGGAGTCACCTAGTGCAG | 27600 fluorescence intensity (a.u.)
25 | ACTTGCCACGGTGCCGCCTAACAGGCAGCCGTACCTGCCTCGGAGTCACCTAGTGCAG | 3320 fluorescence intensity (a.u.)
26 | ACACTAATTTCAAGGTTGCTCGTGAGTCATAATCCTGACGCGGAGTCACCTAGTGCAG | 7720 fluorescence intensity (a.u.)
27 | TTGGGCGAGGTAGAGGCGGCGCCGGTGTCATCACCGTCGTCGGAGTCACCTAGTGCAG | 5140 fluorescence intensity (a.u.)

Row | Sequence | binding signal
28 | CGCTGGTGAAGTGGTGATGCGCCTAATCGTTTTCTTCGCGCGGAGTCACCTAGTGCAG | 3260 fluorescence intensity (a.u.)
29 | GGCGGCCACGGGCTCCGGCGGAGGGCGGCGTGGTGGCGGCCGGAGTCACCTAGTGCAG | 14400 fluorescence intensity (a.u.)
30 | GATTAAAACCAAAACTCATGATGGAAGTGGATGCATTTGCCGGAGTCACCTAGTGCAG | 25500 fluorescence intensity (a.u.)
31 | ATTGAAAATTTTGTTTGAGTGCACATCGTGTGCATTTTATCGGAGTCACCTAGTGCAG | 8920 fluorescence intensity (a.u.)
32 | AAAGCCGCACACGTGTTTCCCGCGACCGCGCCACGTCACCCGGAGTCACCTAGTGCAG | 46700 fluorescence intensity (a.u.)
33 | ACGAAACCGCACAAAAGCCGGTGAATTTTCCCGTAATTTGCGGAGTCACCTAGTGCAG | 8780 fluorescence intensity (a.u.)
34 | TCAAGTCATGAATTCTCCTATTTCAAGTCACTTCAGAAGTCGGAGTCACCTAGTGCAG | 3330 fluorescence intensity (a.u.)
35 | TTAGGCCTCTCACAGTGCTCTTAGCTGGACCGGTGCTACACGGAGTCACCTAGTGCAG | 3920 fluorescence intensity (a.u.)
36 | CAGCAGCAACGAAATCAGAACGAGGCGCAGGAAGAAGAAACGGAGTCACCTAGTGCAG | 28000 fluorescence intensity (a.u.)
37 | CCTCGGGGAGGGCGTGGCAAGCGGCACGCGTGGCGGGGAGCGGAGTCACCTAGTGCAG | 5890 fluorescence intensity (a.u.)
38 | GTCTGGATCAGAGCTGTCCACATTGGTTGTATTCCTCTTTCGGAGTCACCTAGTGCAG | 3620 fluorescence intensity (a.u.)
39 | TTTAGTGGCAGTCTTATAATAACGATTCAAAATAGTGGCACGGAGTCACCTAGTGCAG | 3190 fluorescence intensity (a.u.)
40 | CACGGGGTGGTCGCGGGTCACAGTGACGGACGGTGCACGGCGGAGTCACCTAGTGCAG | 20200 fluorescence intensity (a.u.)
41 | ACGGCATCGATCGATCGCGGGCGACGTGGCTGAGTGGCGGCGGAGTCACCTAGTGCAG | 6420 fluorescence intensity (a.u.)
42 | ACCACTCTACCACAACCATTACGCTATCCGCCACGAGCAACGGAGTCACCTAGTGCAG | 3270 fluorescence intensity (a.u.)
43 | GTCATGGATCAAATCATCATGTATATCATCCGTCGTCGTGCGGAGTCACCTAGTGCAG | 3180 fluorescence intensity (a.u.)
44 | CCACCATGGATCCGACGTGGCACAACCACATTGGTCCCTCCGGAGTCACCTAGTGCAG | 17700 fluorescence intensity (a.u.)
45 | CGACGGCCACAACCGGTTGTGGCGGCGTCTGCGTTGGCAGCGGAGTCACCTAGTGCAG | 5430 fluorescence intensity (a.u.)
46 | GGAACTTCTGTTTAGGCATTTGCACCTGAAATATGATCTGCGGAGTCACCTAGTGCAG | 3190 fluorescence intensity (a.u.)
47 | GCTACTAAGGAGTACTACAATATTGCATCATCGTCATCATCGGAGTCACCTAGTGCAG | 6340 fluorescence intensity (a.u.)
48 | ACTTCACCAGTTCACCACCGTGGCACTCCCTGGGACTGAACGGAGTCACCTAGTGCAG | 3640 fluorescence intensity (a.u.)
49 | GTAACTAAAGATACAAAATTATTAGTGTAACCGGAGGCATCGGAGTCACCTAGTGCAG | 34600 fluorescence intensity (a.u.)
50 | AGTAGTGAGGTTGAGGCATAAGTACATTGAATTGAATTGACGGAGTCACCTAGTGCAG | 44100 fluorescence intensity (a.u.)
51 | TCTTTAGTCCCGGTTCCTATTTAAACCGGGATTATTGTGGCGGAGTCACCTAGTGCAG | 47900 fluorescence intensity (a.u.)
52 | ATTTTATTGCCACATAAGCGCCACGTCAATGCCACGTGGGCGGAGTCACCTAGTGCAG | 56000 fluorescence intensity (a.u.)
53 | AAGCTCCCCGGCCAGGCCGCCATCGGCCACGTGAGGTACTCGGAGTCACCTAGTGCAG | 4540 fluorescence intensity (a.u.)
54 | TGTTGCTCGGCCAAACGTACACACAGTTCGTTATATATCGCGGAGTCACCTAGTGCAG | 12100 fluorescence intensity (a.u.)
